According to PubChem BioAssay (Tox21):
Several values for one entry are separate records, joined by “and”; a condition that tells them apart may be missing. Equal entries are not always repeated. Unmarked numbers belong to inactive results. Inconclusive results are not listed. A call without a number means that no potency is given here. Activity calls are given as the source filed them. Unless noted, the call rests on the fitted dose curve; in most records, active means well fitted curve in the direction sought with a large enough effect in the repeat runs; inconclusive means weak or mixed curves; inactive means flat fitted curve, though single readings scatter.

Legend:
[1] = qHTS assay to test for compound auto fluorescence at 535 nm (green) in HEK293 cells (AID 720680)
[2] = qHTS assay to test for compound auto fluorescence at 460 nm (blue) in HEK293 cell free culture (AID 720681); further: potency means the concentration at half of the fitted maximal effect
Summary of the method: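 Test compounds were pinned into cell-free culture medium (DMEM with 10% FBS) and fluorescence was read directly at Ex/Em 405/460 nm. Signals were expressed as fluorescence equivalents of triamterene, with DMSO vehicle as control.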

[3] = qHTS assay to test for compound auto fluorescence at 535 nm (green) in HEK293 cell free culture (AID 720682)
Summary of the method: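 Cell-free medium (DMEM, 10% FBS) receives compound or DMSO by pintool. Plate read directly at Ex 485/Em 535 nm. Signal converted to fluorescein equivalency.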

[4] = qHTS assay to test for compound auto fluorescence at 590 nm (red) in HEK293 cell free culture (AID 720683)
Summary of the method: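 Tox21 10K library compounds were pinned into cell-free DMEM with 10% FBS and fluorescence was read at excitation 540 nm. Activity is expressed as Rose Bengal sodium equivalency.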

[5] = qHTS assay to test for compound auto fluorescence at 590 nm (red) in HepG2 cell free culture (AID 720684)
Summary of the method: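 Measured in medium alone (MEM containing 10% FBS) following pintool addition of compound; emission at 590 nm with 540 nm excitation, referenced to Rose Bengal sodium.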

[6] = qHTS assay to test for compound auto fluorescence at 460 nm (blue) in HepG2 cell free culture (AID 720685); further: potency means the concentration at half of the fitted maximal effect
Summary of the method: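 Compound (23 nL) or DMSO pinned into cell-free MEM with 10% FBS; blue fluorescence read at 405/460 nm excitation/emission, expressed as auto-fluorescence equivalency to triamterene.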

[7] = qHTS assay to test for compound auto fluorescence at 535 nm (green) in HepG2 cell free culture (AID 720686)
[8] = qHTS assay to test for compound auto fluorescence at 460 nm (blue) in HepG2 cells (AID 720687); further: potency means the concentration at half of the fitted maximal effect
Summary of the method: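 Cells (2,000/well in MEM with 10% FBS) attached overnight at 37 C, then were exposed to compound or DMSO for 1 hr at 37 C, 5% CO2. Fluorescence read at Ex/Em 405/460 nm, expressed as triamterene-equivalent signal.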

[9] = target: Glucocorticoid receptor (Homo sapiens) (UniProt P04150); test: qHTS assay to identify small molecule antagonists of the glucocorticoid receptor (GR) signaling pathway (AID 720692; active means well fitted inhibition curve with a large enough effect in the signal ratio in the repeat runs, not every such curve was filed as active; the % refers to the signal ratio; further: potency means the concentration at half of the fitted maximal effect)
Glucocorticoid receptor (Homo sapiens), sequence (P04150 whole entry, looked up): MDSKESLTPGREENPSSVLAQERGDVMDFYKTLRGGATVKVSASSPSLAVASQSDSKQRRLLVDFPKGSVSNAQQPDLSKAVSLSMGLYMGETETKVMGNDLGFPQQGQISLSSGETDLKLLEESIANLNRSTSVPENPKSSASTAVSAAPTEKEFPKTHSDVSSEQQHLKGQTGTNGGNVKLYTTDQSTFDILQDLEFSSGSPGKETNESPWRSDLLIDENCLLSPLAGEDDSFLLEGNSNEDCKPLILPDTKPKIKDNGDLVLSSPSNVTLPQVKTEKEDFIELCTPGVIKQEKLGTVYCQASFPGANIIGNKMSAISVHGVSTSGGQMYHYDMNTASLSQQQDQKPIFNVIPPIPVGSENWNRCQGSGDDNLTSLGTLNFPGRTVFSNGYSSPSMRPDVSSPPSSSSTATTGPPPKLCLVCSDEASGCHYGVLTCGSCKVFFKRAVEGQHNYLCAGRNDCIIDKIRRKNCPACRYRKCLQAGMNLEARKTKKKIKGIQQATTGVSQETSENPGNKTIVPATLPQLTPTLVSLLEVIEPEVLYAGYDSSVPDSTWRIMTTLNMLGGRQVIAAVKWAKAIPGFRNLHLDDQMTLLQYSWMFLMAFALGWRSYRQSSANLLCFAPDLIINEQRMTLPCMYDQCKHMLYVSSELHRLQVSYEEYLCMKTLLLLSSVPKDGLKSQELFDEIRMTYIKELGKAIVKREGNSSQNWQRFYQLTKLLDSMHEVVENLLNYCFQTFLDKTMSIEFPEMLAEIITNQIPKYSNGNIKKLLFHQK
Summary of the method: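 Cells plated, rested 4 h at 37 C/5% CO2; compounds in DMSO pin-transferred; dexamethasone added to 5 nM final; 18 h at 37 C; B/G FRET substrate added, 2 h room temperature; fluorescence measured.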

[10] = target: Glucocorticoid receptor (Homo sapiens) (UniProt P04150); test: qHTS assay to identify small molecule agonists of the glucocorticoid receptor (GR) signaling pathway (AID 720691; active means well fitted activation curve with a large enough effect in the signal ratio in the repeat runs, not every such curve was filed as active; the % refers to the signal ratio); details: GR-bla HeLa, beta-lactamase reporter ratio, 18 h; activation: at 62.4 µM (top of the series)
Summary of the method: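 Agonist mode in a HeLa line carrying a GRE-controlled beta-lactamase reporter. Compounds act for 18 h at 37 C before a 2 h room-temperature FRET substrate step and fluorescence reading.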
Tags describe the fitted curve by direction and shape or compound fluorescence and quenching.

C=C(c1ccc(C(=O)O)cc1)c1cc2c(cc1C)C(C)(C)CCC2(C)C
Potency [1]: inactive
Potency [2]: inactive
Potency [3]: inactive
Potency [4]: inactive
Potency [5]: inactive
Potency [6]: inactive
Potency [7]: inactive
Potency [8]: inactive
Potency [9]: 9.77 µM (active)

CCCCCCCCCCCCCOP(=O)(O)O
Potency [1]: inactive
Potency [2]: inactive
Potency [3]: inactive
Potency [4]: inactive
Potency [5]: inactive
Potency [6]: inactive
Potency [7]: inactive
Potency [8]: inactive
Potency [10]: inactive
Potency [9]: inactive

CC1CCCNC1 (centres undefined)
Potency [1]: inactive
Potency [2]: inactive
Potency [3]: inactive
Potency [4]: inactive
Potency [5]: inactive
Potency [6]: inactive
Potency [7]: inactive
Potency [8]: inactive
Potency [10]: inactive
Potency [9]: inactive

O=C(O)Cc1ccc(OCCNC[C@H](O)c2ccccc2)cc1
Potency [1]: inactive
Potency [2]: inactive
Potency [3]: inactive
Potency [4]: inactive
Potency [5]: inactive
Potency [6]: inactive
Potency [7]: inactive
Potency [8]: inactive
Potency [10]: inactive
Potency [9]: inactive

NC(=O)C(=O)N/N=C/c1ccc([N+](=O)[O-])o1
Potency [1]: inactive
Potency [2]: inactive
Potency [3]: inactive
Potency [4]: inactive
Potency [5]: inactive
Potency [6]: inactive
Potency [7]: inactive
Potency [8]: inactive
Potency [10]: inactive
Potency [9]: inactive

C/C=C/C=N/NC(=O)c1ccncc1
Potency [1]: inactive
Potency [2]: inactive
Potency [3]: inactive
Potency [4]: inactive
Potency [5]: inactive
Potency [6]: inactive
Potency [7]: inactive
Potency [8]: inactive
Potency [10]: inactive
Potency [9]: inactive

CC(C)c1cccc(C(C)C)c1N1C(=O)c2ccc(O)cc2C1=O
Potency [1]: inactive
Potency [2]: 35.5 µM (active)
Potency [3]: inactive
Potency [4]: inactive
Potency [5]: inactive
Potency [6]: 39.8 µM [fluorescent] (active)
Potency [7]: inactive
Potency [8]: 35.5 µM [fluorescent] (active)
Potency [9]: 38.9 µM (active)

CCC(=O)OCCc1ccccc1
Potency [1]: inactive
Potency [2]: inactive
Potency [3]: inactive
Potency [4]: inactive
Potency [5]: inactive
Potency [6]: inactive
Potency [7]: inactive
Potency [8]: inactive
Potency [10]: inactive
Potency [9]: inactive

CC(C)(C)C1=CC(=O)C=C(C(C)(C)C)C1=O
Potency [1]: inactive
Potency [2]: inactive
Potency [3]: inactive
Potency [4]: inactive
Potency [5]: inactive
Potency [6]: inactive
Potency [7]: inactive
Potency [8]: inactive
Potency [10]: inactive

CCO[Si](CCCSSSSCCC[Si](OCC)(OCC)OCC)(OCC)OCC
Potency [1]: inactive
Potency [2]: inactive
Potency [3]: inactive
Potency [4]: inactive
Potency [5]: inactive
Potency [6]: inactive
Potency [7]: inactive
Potency [8]: inactive
Potency [10]: inactive
Potency [9]: inactive

C[Si](C)(C)Cl
Potency [1]: inactive
Potency [2]: inactive
Potency [3]: inactive
Potency [4]: inactive
Potency [5]: inactive
Potency [6]: inactive
Potency [7]: inactive
Potency [8]: inactive
Potency [10]: inactive
Potency [9]: inactive

CCCCCCCCCCCCCCCC
Potency [1]: inactive
Potency [2]: inactive
Potency [3]: inactive
Potency [4]: inactive
Potency [5]: inactive
Potency [6]: inactive
Potency [7]: inactive
Potency [8]: inactive
Potency [10]: inactive
Potency [9]: inactive

Clc1ccc(C(c2ccccc2Cl)C(Cl)Cl)cc1 (centres undefined)
Potency [1]: inactive
Potency [2]: inactive
Potency [3]: inactive
Potency [4]: inactive
Potency [5]: inactive
Potency [6]: inactive
Potency [7]: inactive
Potency [8]: inactive
Potency [9]: 10.7 µM (active) and 27.5 µM (active)

CCOC(=O)[C@@](C)(N)Cc1ccc(O)c(O)c1
fluorescence, % of fluorescein [1]: -0.0378% [at 18.6 µM]
fluorescence, % of fluorescent control [2]: 0.186% [at 18.6 µM]
activity change [3]: -0.0329% [at 18.6 µM, active compounds read high]
fluorescence, % of fluorescent control [4]: 0.256% [at 18.6 µM]
fluorescence, % of Rose Bengal [5]: 0.0263% [at 18.6 µM]
fluorescence, % of fluorescent control [6]: 0.193% [at 18.6 µM]
fluorescence, % of fluorescein control [7]: -0.0478% [at 18.6 µM]
fluorescence, % of fluorescent control [8]: 0.0997% [at 18.6 µM]
Potency [10]: inactive
Potency [9]: inactive

COC(=O)[C@]1(C)CCC[C@@]2(C)[C@H]1CC=C1C=C(C(C)C)CC[C@@H]12
Potency [1]: inactive
Potency [2]: inactive
Potency [3]: inactive
Potency [4]: inactive
Potency [5]: inactive
Potency [6]: inactive
Potency [7]: inactive
Potency [8]: inactive
Potency [10]: inactive
Potency [9]: inactive

CCCCCCC(C)Nc1ccc(Nc2ccccc2)cc1 (centres undefined)
Potency [1]: inactive
Potency [2]: inactive
Potency [3]: inactive
Potency [4]: inactive
Potency [5]: inactive
Potency [6]: inactive
Potency [7]: inactive
Potency [8]: inactive
Potency [9]: 43.6 µM (active)

C[C@]12CC[C@H]3C(=CCc4cc(O)ccc43)[C@@H]1CCC2=O
Potency [1]: inactive
Potency [2]: inactive
Potency [3]: inactive
Potency [4]: inactive
Potency [5]: inactive
Potency [6]: inactive
Potency [7]: inactive
Potency [8]: inactive
Potency [9]: 11 µM (active)

CNC(=S)NN
Potency [1]: inactive
Potency [2]: inactive
Potency [3]: inactive
Potency [4]: inactive
Potency [5]: inactive
Potency [6]: inactive
Potency [7]: inactive
Potency [8]: inactive
Potency [10]: inactive
Potency [9]: inactive
